PubChem BioAssay (NCI)
About 83,000 compounds went through this panel and 20% of them were active in at least one assay; those are over-represented in the sample as a whole.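 Percent growth is the endpoint: 0 to 100 indicates growth inhibition (40 means 60% inhibition), 0 means no net growth, and negative values indicate cell death.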 Unmarked numbers belong to inactive results. The source made the active and inactive calls. How the source made its calls: active means growth percent below 10; inactive means the rest.

Columns and labels:
Assay in all cases: NCI-60 one-dose screen, 48 h (100 = growth as untreated, 0 = no growth, -100 = all killed)
Conditions in all cases: 10 µM unless noted
DU-145 prostate = tested on: DU-145 prostate
K-562 leukemia = tested on: K-562 leukemia
MALME-3M melanoma = tested on: MALME-3M melanoma
MDA-MB-231 breast = tested on: MDA-MB-231 breast
RXF 393 renal = tested on: RXF 393 renal
SF-268 CNS = tested on: SF-268 CNS
SF-295 CNS = tested on: SF-295 CNS
SF-539 CNS = tested on: SF-539 CNS
UACC-257 melanoma = tested on: UACC-257 melanoma
M14 melanoma = tested on: M14 melanoma

Row | SMILES | growth (DU-145 prostate) | growth (K-562 leukemia) | growth (MALME-3M melanoma) | growth (MDA-MB-231 breast) | growth (RXF 393 renal) | growth (SF-268 CNS) | growth (SF-295 CNS) | growth (SF-539 CNS) | growth (UACC-257 melanoma) | growth (M14 melanoma)
1 | O=C1CC(Sc2n[nH]c(-c3ccncc3)n2)C(=O)N1c1ccc(Br)cc1 (stereo not given) | 117% | 88.5% | 104% | 99% | 137% | 117% | 107% | 102% | 105% | 115%
2 | CCC(C)(C)c1ccc(OCCCCCCN2CCN(c3ccncc3)CC2)cc1 | 35.5% | -24.8% (active) | -94.7% (active) | -77.6% (active) | -62.5% (active) | 50.5% | -78% (active) | -72.4% (active) | 18.4% | -68.7% (active)
3 | CCCSc1nc(NCCc2c[nH]c3ccccc23)c(C#N)c(-c2ccc(F)cc2)n1 | 63.7% | 27.7% | 75.4% | 29.2% | 24.8% | 53.8% | 41.2% | 44.7% | 74.6% | 75.5%
4 | Cc1ccc(S(=O)(=O)c2nc(S(=O)(=O)c3ccc(C)cc3)c(Cl)s2)cc1 | -22.5% (active) | 5.15% (active) | -90.4% (active) | -54.5% (active) | -76.9% (active) | 108% | 94% | -62% (active) | 67.2% | 23.7%
5 | COc1cc2oc(-c3cccc(C(=O)Nc4ccc(Cl)cc4)c3)cc(=O)c2c(OCCNC(=O)[C@H](CO)NC(=O)OC(C)(C)C)c1OC | 32.2% | 11.3% | 20% | 2.74% (active) | -25.7% (active) | 41.4% | -16.4% (active) | -54.2% (active) | -41.7% (active) | -7.57% (active)
6 | COc1ccc(C(=O)/C=C/c2ccc(OC)c(OCc3ccccc3)c2)cc1OC | 15.4% | 13.2% | 74.1% | 17.9% | -10.4% (active) | 21.1% | 69% | -27.2% (active) | 42.7% | 34.6%
7 | C/C(=N\N=C1/C(=O)Nc2ccccc21)c1ccc2c(c1)Nc1ccccc1S2 | 53.2% | 31.8% | 35.5% | 39% | 96.1% | 55.3% | 57.8% | 71.7% | 27.5% | 65%
8 | CCCSc1nc(NCCc2c[nH]c3ccccc23)c(C#N)c(-c2ccc(OC)cc2)n1 | 62.2% | 23.5% | 83.1% | 41.2% | -17.3% (active) | 57.4% | 29.7% | 50.6% | 89.8% | 63.5%
9 | COc1ccc2[nH]cc(-c3nnc(N)nc3-c3c[nH]c4ncc(Br)cc34)c2c1 | 92.6% | 74.1% | 92.5% | 73.4% | 79.2% | 85.5% | 82% | 70.7% | 127% | 97.6%
10 | CC1CN(c2oc(-c3ccc([N+](=O)[O-])cc3)nc2C#N)CC(C)O1 (stereo not given) | 117% | 105% | 95.7% | 95.9% | 108% | 107% | 95.5% | 93.9% | 102% | 103%
11 | Cn1cc(-c2nc(N)nnc2-c2c[nH]c3ccc(F)cc23)c2cc(Br)cnc21 | 10.1% | 5.23% (active) | 21.6% | 5.57% (active) | -4.53% (active) | 4.51% (active) | 9.21% (active) | -11.5% (active) | 29.8% | -9.79% (active)
12 | O=C(/C=C/Nc1ccc2oc(=O)ccc2c1)c1cc2cc(Br)ccc2oc1=O | 122% | 110% | 95.2% | 94.1% | 121% | 107% | 102% | 97.4% | 91.2% | 99.4%
13 | O=C(NN1C(=O)/C(=C/C=C/c2ccc([N+](=O)[O-])o2)SC1=S)c1cccc(O)c1 | -99.2% (active) | 6.17% (active) | -99.2% (active) | -98.4% (active) | -89.6% (active) | -91.3% (active) | -40.1% (active) | -100% (active) | -85.2% (active) | -89% (active)
14 | COc1ccc(-c2c(Nn3cnnn3)no[n+]2[O-])cc1 | 63.1% | 30.2% | 62.2% | 38.8% | 42.5% | 66.3% | 51.6% | 56.3% | 71.8% | 59.9%
15 | CN(C)CCOc1ccc(C(=O)C2[C@H](c3ccc(Cl)cc3)[C@@H](c3ccccc3)NC23C(=O)Nc2ccccc23)cc1 (stereo not given in full) | 66.6% | -51.5% (active) | 79.8% | 49.5% | 50.4% | 78.1% | 65.7% | 82.8% | 95.8% | 45.2%
16 | COc1ccc(/C=C/c2nc3ccccc3nc2Nc2cccc(C)c2)cc1 | 108% | 84.2% | 115% | 88.5% | 109% | 96.8% | 127% | 103% | 112% | 99.6%
17 | CCCCCCCCOc1cccc(S(=O)(=O)Nc2ccc(C)cc2C(=O)O)c1 | 102% | 83.8% | 96% | 105% | 107% | 99.2% | 90% | 97.6% | 96.7% | 100%
18 | Clc1cccc(N/N=C/c2c[nH]c3ccc(Br)cc23)n1 | 64.1% | -26% (active) | 39% | -67.7% (active) | 31.6% | 40.8% | -9.75% (active) | -1.26% (active) | 57.6% | 15.2%
19 | c1ccc(-c2csc(Nc3cccc(Nc4nc(-c5ccccc5)cs4)c3)n2)cc1 | 58.9% | 26.6% | 52.8% | 48% | 63.8% | 40.6% | 37.6% | 57.7% | 46.1% | 47.8%
20 | Cn1cc(-c2nnc(N)nc2-c2c[nH]c3ccc(Br)cc23)c2cc(Br)cnc21 | 75.8% | 26.7% | 69% | 55.8% | 17.1% | 71.3% | 63.5% | 63.6% | 83.4% | 57.2%
21 | C=CC[N+](C)(C)CCn1c2ccccc2c2nc3cc(C)c(C)cc3nc21 | 105% | 75.7% | 57.1% | 105% | 89.2% | 56.1% | 99.6% | 56.8% | 86% | 96.2%
22 | CCOC(=O)C1=C(N)N(c2ccccc2)C2=C(C(=O)CC(C)(C)C2)C1c1ccccc1Cl (stereo not given) | 88.2% | 41.5% | 89.3% | 84.8% | 78.2% | 80% | 75% | 100% | 72.5% | 50.8%
23 | O=c1[nH]c2ccccc2cc1CSc1nccc(-c2ccc3ccccc3c2)n1 | 81% | 10.1% | 86.3% | 58.2% | 59.1% | 85.4% | 70.8% | 71.2% | 99.3% | 56.1%
24 | CC(=O)c1c(N)c(C#N)cn1-c1ccc(Cl)cc1Cl | 113% | 95.1% | 107% | 99.7% | 104% | 107% | 116% | 99.9% | 106% | 98.9%
25 | COc1cc2oc(-c3cccc(C(=O)Nc4cccc([N+](=O)[O-])c4)c3)cc(=O)c2c(OC)c1OC | 29.5% | 69.2% | 11.4% | 11.5% | -13.4% (active) | -3.57% (active) | -0.211% (active) | 3.56% (active) | 31.7% | 58.2%
26 | COc1ccc(C2=NN(c3ccccc3)C(c3ccc(OC)c(OCc4ccccc4)c3)C2)cc1OC (stereo not given) | 105% | 95% | 92.6% | 100% | 98.1% | 96.5% | 107% | 99.9% | 103% | 104%
27 | N/C(=N\N=C\c1ccc([N+](=O)[O-])cc1)c1c(N)nc(=S)[nH]c1-c1ccc(Cl)cc1Cl | 115% | 95% | 73% | 77.5% | 73.1% | 94.9% | 52.4% | 74.7% | 104% | 102%
